# From PubChem BioAssay (Tox21)
# Results filed as inconclusive are left out. A call without a number means that no potency is given here. A number with no mark means an inactive call. Active and inactive are the calls of the source. Unless noted, the call rests on the fitted dose curve; in most records, active means well fitted curve in the direction sought with a large enough effect in the repeat runs; inconclusive means weak or mixed curves; inactive means no such curve, though single readings can be large; an effect the other way counts as inactive or inconclusive.
# Tests used:
# [1] = qHTS assay to identify small molecule agonists of the vitamin D receptor (VDR) signaling pathway - cell viability counter screen (AID 743224); further: nearly all actives have a fitted effect of over 50% in size; further: potency means the concentration at half of the fitted maximal effect; on activity change, negative = cytotoxicity: series mostly up to about 63 µM
# Method in brief: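 Viability is measured in the same wells as the VDR-bla reporter assay: after 16 h compound treatment and 2 h substrate loading, CellTiter-Glo is added and luminescence read 30 min later.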
# [2] = qHTS assay to identify small molecule agonists of the NFkB signaling pathway - cell viability counter screen (AID 1159515; calls by dose curve; further: series mostly up to about 61 µM; nearly all actives have a fitted effect of over 55% in size)
# Method in brief: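 Multiplexed viability readout: after the 5 hr compound exposure and 1.5 hr FRET substrate step, CellTiter-Glo reagent went into the same NFkB-bla ME-180 wells; ATP luminescence was measured after 30 min at room temperature.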
# [3] = qHTS assay to identify small molecule agonists of the endoplasmic reticulum stress response signaling pathway (AID 1159516; active means well fitted activation curve with a large enough effect in the signal ratio in the repeat runs, not every such curve was filed as active; the % refers to the signal ratio)
# Method in brief: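 Tox21 10K library screened in quantitative HTS format on ESRE-bla HeLa cells, a beta-lactamase reporter under ER stress response element control; 5 hr treatment, FRET read.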
# [4] = qHTS assay to identify small molecule agonists of the endoplasmic reticulum stress response signaling pathway - cell viability counter screen (AID 1159517; calls by dose curve; further: nearly all actives have a fitted effect of over 50% in size; further: potency means the concentration at half of the fitted maximal effect; on activity change, negative = cytotoxicity: series mostly up to about 61 µM)
# Method in brief: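 Cells, HeLa ESRE-bla; density, 1,500/well; dosing, 5 hr at 37 C, 5% CO2; readout, CellTiter-Glo luminescence after 30 min RT.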
# [5] = target: Nuclear receptor ROR-gamma (Homo sapiens) (UniProt P51449); test: qHTS assay to identify small molecule antagonists of the retinoid-related orphan receptor gamma (ROR-gamma) signaling pathway (AID 1159521; further: nearly all actives have a fitted effect of over 50% in size; further: potency means the concentration at half of the fitted maximal effect)
# Method in brief: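 Antagonist read-out: drop in luminescence (ONE-Glo) from an RORE-LUC reporter in CHO cells with doxycycline-inducible ROR-gamma; 2 hr compound pretreatment, 1 uM doxycycline, 16 hr incubation at 37 C.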
# [6] = qHTS assay to identify small molecule agonists of the AP-1 signaling pathway - cell viability counter screen (AID 1159525; calls by dose curve; further: nearly all actives have a fitted effect of over 55% in size)
# Method in brief: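 Luminescent ATP readout (Cell Titer Glo, 30 min RT), normalised to DMSO and tetra n-octyl ammonium bromide controls. Cells were ME-180 AP-1-bla in 0.5% dialyzed FBS Opti-MEM, with a 5 h, 37 °C compound exposure.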
# [7] = qHTS assay to identify small molecule agonists of the AP-1 signaling pathway (AID 1159526; calls by dose curve)
# [8] = qHTS assay to identify small molecule agonists of the RXR signaling pathway - cell viability counter screen (AID 1159529); further: nearly all actives have a fitted effect of over 50% in size; further: potency means the concentration at half of the fitted maximal effect; on activity change, negative = cytotoxicity: series mostly up to about 77 µM
# Method in brief: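 CellTiter-Glo luminescence gave viability in the wells also read for beta-lactamase. Cells (RXR-alpha-UAS-bla HEK 293T, 2% charcoal-stripped FBS medium) had 5 hr plating, then 16 hr compound exposure at 37 C; tetraoctyl ammonium bromide served as positive control.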
# [9] = qHTS assay to identify small molecule antagonists of the retinoid acid receptor (RAR) signaling pathway - cell viability counter screen (AID 1159551); further: nearly all actives have a fitted effect of over 35% in size; further: potency means the concentration at half of the fitted maximal effect
# Method in brief: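 Cytotoxicity counter screen in C3RL4 cells: 6 h compound exposure with 1 uM retinol (final), viability from cellular ATP by luminescence.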
# [10] = qHTS assay to identify small molecule antagonists of the retinoic acid receptor (RAR) signaling pathway (AID 1159552; further: nearly all actives have a fitted effect of over 50% in size)
# Method in brief: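 Luminescent RARE reporter read-out in C3RL4 cells: 6 hr co-treatment at 37 C of test compounds with retinol at 1 uM final. Cells plated overnight beforehand; luciferase reagent incubated 30 min at room temperature before reading.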
# [11] = qHTS assay to identify small molecule agonists of the retinoic acid receptor (RAR) signaling pathway (AID 1159553)
# Method in brief: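 Agonist activity was scored in C3RL4 cells bearing a retinoic acid response element luciferase construct. Cells were treated with compounds for 6 hr at 37 C, and luciferase signal was measured as luminescence.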
# [12] = qHTS assay to identify small molecule antagonists of the retinoid-related orphan receptor gamma (ROR-gamma) signaling pathway - cell viability counter screen (AID 1159520); further: nearly all actives have a fitted effect of over 50% in size; further: potency means the concentration at half of the fitted maximal effect
# Method in brief: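 Cytotoxicity was read from cellular ATP (CellTiter-Glo luminescence) after 16 hr at 37 C with 1 uM doxycycline induction. The inducer was added 2 hr after compound transfer to Tet-on ROR gamma CHO cells.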
# [13] = qHTS assay to identify small molecule antagonists of the estrogen related receptor (ERR) signaling pathway - cell viability counter screen (AID 1224818);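 further: series mostly up to about 46 µM; viability measured after 17.5 h of compound exposure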
# Method in brief: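 Cells carrying the ERR pathway reporter were seeded and incubated for 6 hours before compound addition. After a 17.5-hour exposure at 37 C, live-cell protease activity was measured by CellTiter-Fluor fluorescence following 30 minutes of incubation.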
# [14] = qHTS assay to identify small molecule antagonists of the estrogen related receptor (ERR) signaling pathway (AID 1224819)
# Method in brief: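 Compounds dissolved in DMSO were pin-transferred onto ERR cells that had been plated 6 h earlier, and cells were then incubated 18 h at 37 C; signal was luciferase luminescence via One-Glo.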
# [15] = qHTS assay to identify small molecule agonists of the estrogen related receptor (ERR) signaling pathway (AID 1224820)
# Method in brief: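 Quantitative HTS of the LOPAC library used NTP ERR reporter cells treated 18 h at 37 C. Signal is luminescence after One-Glo addition and a 30 min room-temperature incubation.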
# [16] = test system: estrogen-related receptor alpha (ERRalpha) with PGC-1alpha coactivator, human; test: qHTS assay to identify small molecule antagonists of the estrogen related receptor signaling pathway with the pleiotropic PPARgamma coactivator (PGC) (AID 1224821; calls by dose curve)
# Method in brief: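 Quantitative HTS for antagonism: PGC/ERR cells received compounds after 6 h attachment and were incubated 18 h at 37 C, with luminescence (One-Glo) as the endpoint.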
# [17] = qHTS assay to identify small molecule agonists of the estrogen related receptor signaling pathway with the pleiotropic PPARgamma coactivator (PGC) (AID 1224823)
# Method in brief: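 Cell-based luciferase assay in the NTP-supplied PGC/ERR line, 2,000 cells/well; 18 h compound exposure at 37 C, luminescence after One-Glo.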
# [18] = qHTS assay to identify small molecule antagonists of the vitamin D receptor (VDR) signaling pathway - cell viability counter screen (AID 743225); further: nearly all actives have a fitted effect of over 50% in size
# Method in brief: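 Cytotoxicity counter screen read by CellTiter-Glo luminescence (30 min, room temperature) in the same wells as the VDR-bla antagonist readout. HEK 293T VDR-UAS-bla cells had 16 h at 37C with compound and 3 nM (final) 1-alpha,25-dihydroxyvitamin D3, then 2 h with FRET substrate.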
# [19] = qHTS assay to identify small molecule antagonists of the estrogen related receptor signaling pathway with the pleiotropic PPARgamma coactivator (PGC) cell viability counter screen (AID 1224822;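 further: series mostly up to about 46 µM; viability read after 17.5 h compound exposure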)
# Method in brief: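 Seed PGC/ERR cells (2,000/well); incubate 6 h at 37 C/5% CO2; pin-transfer compounds in DMSO; incubate 17.5 h at 37 C; add CellTiter-Fluor; after 30 min read fluorescence.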
# [20] = target: Retinoic acid receptor RXR-alpha (Homo sapiens) (UniProt P19793); test: qHTS assay to identify small molecule agonists of the RXR signaling pathway (AID 1159527; calls by dose curve; further: nearly all actives have a fitted effect of over 35% in size)
# Sequence of Retinoic acid receptor RXR-alpha (Homo sapiens) (P19793 whole entry, looked up): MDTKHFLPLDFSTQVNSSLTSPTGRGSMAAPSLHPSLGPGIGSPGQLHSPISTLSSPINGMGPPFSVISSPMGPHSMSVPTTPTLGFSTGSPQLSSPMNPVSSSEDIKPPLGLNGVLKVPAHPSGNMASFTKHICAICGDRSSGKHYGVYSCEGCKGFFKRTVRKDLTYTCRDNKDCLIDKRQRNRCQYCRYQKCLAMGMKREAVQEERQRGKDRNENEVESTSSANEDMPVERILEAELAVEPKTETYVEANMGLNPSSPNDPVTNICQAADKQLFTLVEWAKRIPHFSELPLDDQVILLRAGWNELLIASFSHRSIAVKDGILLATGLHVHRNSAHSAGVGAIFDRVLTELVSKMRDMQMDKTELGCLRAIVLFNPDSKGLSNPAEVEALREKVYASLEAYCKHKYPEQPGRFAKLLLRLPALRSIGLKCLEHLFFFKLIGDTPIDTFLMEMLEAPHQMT
# Method in brief: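 Agonist-mode beta-lactamase reporter assay: HEK 293T RXR-alpha-UAS-bla cells treated 16 hr at 37 C with compounds, 9-cis retinoic acid as positive control. LiveBLAzer FRET substrate, 405 nm excitation, 460/530 nm emission.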
compound,measurement,setting,value
Cc1nn(C)c(Oc2ccccc2)c1/C=N/OCc1ccc(C(=O)OC(C)(C)C)cc1,Potency,[1],0.0123 µM (active)
same,Potency,[2],inactive
same,Potency,[3],inactive
same,Potency,[4],inactive
same,Potency,[5],0.486 µM (active)
same,Potency,[6],inactive
same,Potency,[7],inactive
same,Potency,[8],inactive
same,Potency,[9],inactive
same,Potency,[10],inactive
same,Potency,[11],inactive
CN(C)CCCN1c2ccccc2Sc2ccccc21,Potency,[2],inactive
same,Potency,[3],inactive
same,Potency,[4],inactive
same,Potency,[12],inactive
same,Potency,[6],inactive
same,Potency,[9],inactive
same,Potency,[11],inactive
same,outcome,[13],inactive
same,Potency,[14],inactive
same,outcome,[15],inactive
same,Potency,[16],inactive
same,outcome,[17],inactive
CC(=O)OC[C@H]1O[C@@H](n2ncc(=O)[nH]c2=O)[C@H](OC(C)=O)[C@@H]1OC(C)=O,Potency,[1],inactive
same,Potency,[18],inactive
same,Potency,[2],inactive
same,Potency,[3],inactive
same,Potency,[4],inactive
same,Potency,[5],1.5 µM (active)
same,Potency,[6],inactive
same,Potency,[7],inactive
same,Potency,[8],inactive
same,Potency,[9],inactive
same,Potency,[10],inactive
same,Potency,[11],inactive
COc1ccc(-c2nc3ccc(C4=NNC(=O)CC4C)cc3[nH]2)cc1 (stereo unspecified),Potency,[1],inactive
same,Potency,[2],inactive
same,Potency,[3],inactive
same,Potency,[4],inactive
same,Potency,[5],inactive
same,Potency,[6],inactive
same,Potency,[7],inactive
same,Potency,[8],inactive
same,Potency,[9],inactive
same,Potency,[10],inactive
C/C=C/C(=O)CC,"activity change, negative = cytotoxicity",[1],7.61% [at 13.2 µM]
same,"viability change, negative = cytotoxic",[18],1.57% [at 15.1 µM]
same,"activity, negative = cytotoxic",[2],18.8% [at 15.1 µM]
same,activation,[3],0.579% [at 15.1 µM]
same,"activity change, negative = cytotoxicity",[4],28.8% [at 15.1 µM]
same,"activity, negative = cytotoxicity",[12],4.4% [at 19 µM]
same,"viability change, negative = cytotoxic",[6],-12.1% [at 15.8 µM]
same,"activity change, negative = cytotoxicity",[9],-1.29% [at 19 µM]
same,"activity, negative = inhibition",[10],130% [at 19 µM]
CCCNCC(O)COc1ccccc1C(=O)CCc1ccccc1 (stereo unspecified),Potency,[18],inactive
same,Potency,[2],inactive
same,Potency,[3],inactive
same,Potency,[4],inactive
same,Potency,[12],inactive
same,Potency,[6],inactive
same,Potency,[9],inactive
same,outcome,[13],inactive
same,outcome,[19],inactive
O[C@@H](COc1cccc2ncccc12)CN1CCN(C2c3ccccc3[C@@H]3[C@H](c4ccccc42)C3(F)F)CC1 (stereo partly specified),Potency,[3],inactive
same,Potency,[4],inactive
same,Potency,[12],inactive
same,Potency,[5],inactive
same,Potency,[7],inactive
same,Potency,[9],inactive
COc1ccc(C)cc1[N+](=O)[O-],Potency,[1],inactive
same,Potency,[18],inactive
same,Potency,[3],inactive
same,Potency,[4],inactive
same,Potency,[12],inactive
same,Potency,[6],inactive
same,Potency,[7],inactive
same,Potency,[20],inactive
same,Potency,[8],inactive
same,Potency,[9],inactive
same,Potency,[10],inactive
same,Potency,[11],inactive
CCC(C)O (stereo unspecified),Potency,[1],inactive
same,Potency,[18],inactive
same,Potency,[3],inactive
same,Potency,[4],inactive
same,Potency,[12],inactive
same,Potency,[6],inactive
same,Potency,[7],inactive
same,Potency,[20],inactive
same,Potency,[8],inactive
same,Potency,[9],inactive
same,Potency,[10],inactive
same,Potency,[11],inactive
CCOCC(O)COc1ccc(NC(=O)CC[S+](C)C)cc1 (stereo unspecified),Potency,[1],inactive
same,Potency,[18],inactive
same,Potency,[3],inactive
same,Potency,[4],inactive
same,Potency,[12],inactive
same,Potency,[6],inactive
same,Potency,[7],inactive
same,Potency,[20],inactive
same,Potency,[8],inactive
same,Potency,[9],inactive
same,Potency,[10],inactive
same,Potency,[11],inactive
COc1ccc2cccc(CCNC(C)=O)c2c1,Potency,[1],inactive
same,Potency,[18],inactive
same,Potency,[3],inactive
same,Potency,[4],inactive
same,Potency,[12],inactive
same,Potency,[6],inactive
same,Potency,[7],inactive
same,Potency,[8],inactive
same,Potency,[9],inactive
same,Potency,[10],inactive
same,Potency,[11],inactive
CCCCC(=O)OCC(=O)[C@H]1[C@H](C)C[C@H]2[C@@H]3C[C@H](F)C4=CC(=O)C=C[C@]4(C)[C@@]3(F)[C@@H](O)C[C@@]21C,Potency,[1],inactive
same,Potency,[18],inactive
same,Potency,[3],inactive
same,Potency,[4],inactive
same,Potency,[12],inactive
same,Potency,[6],inactive
same,Potency,[7],inactive
same,Potency,[20],inactive
same,Potency,[9],inactive
CC1OC(=O)C(C)OC1=O (stereo unspecified),Potency,[1],inactive
same,Potency,[18],inactive
same,Potency,[3],inactive
same,Potency,[4],inactive
same,Potency,[12],inactive
same,Potency,[6],inactive
same,Potency,[7],inactive
same,Potency,[20],inactive
same,Potency,[8],inactive
same,Potency,[9],inactive
same,Potency,[10],inactive
same,Potency,[11],inactive
CCCCCCOC(=O)NC(=N)c1ccc(NCc2nc3cc(C(=O)N(CCC(=O)OCC)c4ccccn4)ccc3n2C)cc1,Potency,[1],29.8 µM (active)
same,Potency,[3],inactive
same,Potency,[4],21.3 µM (active)
same,Potency,[12],inactive
same,Potency,[5],11.9 µM (active)
same,Potency,[8],10.7 µM (active)
same,Potency,[9],inactive
same,Potency,[10],inactive
same,Potency,[11],inactive
CC(=O)c1ccc2c(c1)N(CCCN(C)C)c1ccccc1S2,Potency,[1],inactive
same,Potency,[18],inactive
same,Potency,[3],inactive
same,Potency,[4],inactive
same,Potency,[12],inactive
same,Potency,[6],inactive
same,Potency,[20],inactive
same,Potency,[9],inactive
same,Potency,[11],inactive
same,outcome,[13],inactive
same,outcome,[19],inactive
CC1=CCCC(C)(C)C12CCC(C)O2 (stereo unspecified),Potency,[1],inactive
same,Potency,[18],inactive
same,Potency,[3],inactive
same,Potency,[4],inactive
same,Potency,[12],inactive
same,Potency,[6],inactive
same,Potency,[7],inactive
same,Potency,[20],inactive
same,Potency,[9],inactive
Nc1ccc(N)c2c1C(=O)c1ccccc1C2=O,Potency,[1],inactive
same,Potency,[18],inactive
same,Potency,[3],inactive
same,Potency,[4],inactive
same,Potency,[12],21.7 µM (active)
same,Potency,[6],inactive
same,Potency,[7],inactive
same,Potency,[20],inactive
same,Potency,[9],30.6 µM (active)
same,Potency,[10],inactive
